Among all 310,000 compounds or so, about 1,500 (0.48%) were called active. This excerpt belongs to a sample that is enriched for actives. A number with no mark means an inactive call.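 The calls were made as follows: active = binding more than 3 SD below its plate's average and above zero; inconclusive = below that plate limit but binding exactly zero; inactive = the rest.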

Sequence of Desmoglein-3 (Homo sapiens) (P32926 whole entry, looked up, the tested form may be a part): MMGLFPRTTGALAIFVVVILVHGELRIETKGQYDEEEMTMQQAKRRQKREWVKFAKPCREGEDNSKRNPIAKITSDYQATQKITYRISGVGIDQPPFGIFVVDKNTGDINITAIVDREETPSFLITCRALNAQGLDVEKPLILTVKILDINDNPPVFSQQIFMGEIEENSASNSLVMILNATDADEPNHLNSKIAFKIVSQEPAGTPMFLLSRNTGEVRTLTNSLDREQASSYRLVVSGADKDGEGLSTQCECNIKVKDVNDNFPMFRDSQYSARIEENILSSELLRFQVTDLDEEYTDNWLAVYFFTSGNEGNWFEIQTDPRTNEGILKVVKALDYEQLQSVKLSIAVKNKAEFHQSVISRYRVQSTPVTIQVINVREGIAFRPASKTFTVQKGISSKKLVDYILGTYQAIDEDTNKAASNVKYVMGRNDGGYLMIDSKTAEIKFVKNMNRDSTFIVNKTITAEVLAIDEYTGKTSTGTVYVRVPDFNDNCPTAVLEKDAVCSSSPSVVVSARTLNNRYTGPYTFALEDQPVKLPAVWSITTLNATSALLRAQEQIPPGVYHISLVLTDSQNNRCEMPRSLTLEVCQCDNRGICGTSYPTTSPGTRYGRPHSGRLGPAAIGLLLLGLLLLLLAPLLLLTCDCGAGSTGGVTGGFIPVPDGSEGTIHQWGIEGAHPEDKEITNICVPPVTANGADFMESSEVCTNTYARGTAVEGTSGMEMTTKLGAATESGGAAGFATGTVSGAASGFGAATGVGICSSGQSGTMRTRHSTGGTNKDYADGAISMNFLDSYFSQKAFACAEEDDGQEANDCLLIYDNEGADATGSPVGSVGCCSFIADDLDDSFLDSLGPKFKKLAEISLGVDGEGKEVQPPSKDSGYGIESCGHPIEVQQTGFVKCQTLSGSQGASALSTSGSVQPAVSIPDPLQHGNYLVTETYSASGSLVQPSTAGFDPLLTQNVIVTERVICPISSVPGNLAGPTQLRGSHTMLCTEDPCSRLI

The assay concerns the target Desmoglein-3 (Homo sapiens) (UniProt P32926). Description: inhibitors of pemphigus antibody binding to DSG3, primary screen, biochemical, bead-based, flow cytometry, scFv-GFP (AID 588358).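 Also: hits lower antibody fragment binding to DSG3.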 The settings on record: DSG3-coupled beads, scFv-anti-DSG3-GFP binding, at 10 µM, hits give low values. Background: In flow cytometry, cells or beads pass a laser one at a time.
For the compound `CCOc1ccc(NS(=O)(=O)c2ccc(C(=O)NCC3CCCO3)cc2)cc1` (stereo not given), the binding (percent of control) was 100%.

`O=C(c1cc(-c2ccc(O)cc2)on1)N1CCOCC1`: the binding (percent of control) is 104%.

Take `c1ccc(-c2cc(-c3ccccc3)[nH]n2)cc1`: the binding (percent of control) was 95%.

As to `COc1ccc(N2C(=O)CC(SC(C)C)C2=O)cc1` (stereo not given), the binding (percent of control) was 68% (active).

Turning to `Cc1ccc2[nH]c3c(=O)n(Cc4ccccn4)cnc3c2c1`, the binding (percent of control) was 108%.

Regarding `O=C(NCC(=O)N1CCCC(C(F)(F)F)C1)c1ccccc1F` (stereo not given), the binding (percent of control) was 98.7%.

Turning to `OCC1OC(n2cnc3c(N4CCCC4)ncnc32)C(O)C1O` (stereo not given), the binding (percent of control) is 102%.

Regarding `COc1cccc(/C=N\Nc2nncc(-c3ccccc3)n2)c1`, the binding (percent of control) was 90.1% (active).

In the case of `CCOC(=O)c1sc(NC(=O)C(CC)Sc2nccn2C)nc1C` (stereo not given), the binding (percent of control) is 83.3% (active).

`CCOc1ccc(NC(=O)c2nc(SCC)ncc2Cl)cc1`: the binding (percent of control) was 62.8% (active).

Consider `CN(C)c1ccc(CSc2ccccc2)cc1`, for which the binding (percent of control) is -6.16% (active).

Consider `CCOc1ccc(NC(=O)NNC(=O)c2ccc(Cl)cc2Cl)cc1`, for which the binding (percent of control) was 103%.

As to `CCOc1cc(N2CCOCC2)c(OCC)cc1NC(=O)c1ccc(C)s1`, the binding (percent of control) was 72.7% (active).

Turning to `Cc1cccc(C(=O)NC2CCN(CC(=O)Nc3cccc(Cl)c3)CC2)c1`, the binding (percent of control) is 92.9%.

On to `C(=N\N1CCN(c2ccccn2)CC1)/C1=C(N2CCOCC2)C(=C/c2ccccc2)/CC1`, for which the binding (percent of control) was 109%.

Regarding `CCN1CCCC1CNC(=O)c1ccc2c(c1)NC(=O)/C(=C\c1ccccc1F)S2` (stereo not given), the binding (percent of control) was 94.9%.

As to `CCOC(=O)c1cccc(NS(=O)(=O)c2c(C(=O)N3CCCCCC3)c(C)n(C)c2C)c1`, the binding (percent of control) was 99.4%.

As for `O=C(NCC(F)(F)F)c1ccc(S(=O)(=O)NCCc2ccc3c(c2)OCCO3)cc1`, the binding (percent of control) is 97.1%.

Consider `COc1ccc(CN(Cc2ccc(OC)cc2)C(=O)c2cccs2)cc1`, for which the binding (percent of control) is 100%.

In the case of `Cc1cccc(NC(=O)c2sc3nc(N4CCOCC4)c4c(c3c2N)CCCC4)c1`, the binding (percent of control) is 94.3%.

For `O=C1Nc2ccc(Br)cc2/C1=N/N=C/C1=C(N2CCOCC2)C(=C\c2ccccc2)/CC1`, the binding (percent of control) is 38.1% (active).

For `C=CCn1c2ccccc2c2nnc(SC(CC)C(=O)Nc3nc(C)c(C(=O)OCC)s3)nc21` (stereo not given), the binding (percent of control) was 93.3%.

Regarding `O=C(NNC(=O)c1cccnc1)Nc1ccccc1`, the binding (percent of control) is 103%.

In the case of `CCOC(=O)c1c(S(=O)(=O)NCC(=O)Nc2ccc(C)cc2)c(C)n(C)c1C`, the binding (percent of control) was 97.8%.

For `COc1ccc(C(CNC(=O)CSc2ccccc2)N2CCOCC2)cc1` (stereo not given), the binding (percent of control) was 100%.

For the compound `O=C(c1ccc(CSc2ccccc2)cc1)N1CCCCCC1`, the binding (percent of control) was 105%.

`O=C(Nc1ccc(F)c(Cl)c1)C1CCN(S(=O)(=O)c2cccnc2)CC1`: the binding (percent of control) was 109%.

In the case of `CCC(O)C1CCN(Cc2cn(-c3ccc(OC)cc3)nc2-c2cccc(F)c2)CC1` (stereo not given), the binding (percent of control) was 110%.

In the case of `Cc1coc2c(O)cc3c(c12)OC1(N2CCCCC2)C(=O)NCCCC31` (stereo not given), the binding (percent of control) is 62.7% (active).

In the case of `CCC(=C/c1sc2ccc3ccccc3c2[n+]1C)/C=C1\Sc2ccc3ccccc3c2N1C`, the binding (percent of control) was 75% (active).

Regarding `CCC(=O)Nc1ccc(C(=O)NNC(=O)c2ccc(Cl)cc2)cc1`, the binding (percent of control) is 103%.

Regarding `COc1cc(C=NC2CCCCC2)ccc1O`, the binding (percent of control) was 106%.

Consider `C#Cc1cc(N2CCN(C(=O)c3ccoc3)CC2)n2nc(-c3cccc(Cl)c3)cc2n1`, for which the binding (percent of control) was 96%.

For the compound `O=C(NCCN1CCOCC1)c1ccc2c(c1)N(Cc1cccc(Cl)c1)C(=O)c1ccccc1S2(=O)=O`, the binding (percent of control) is 95.8%.

As for `Cc1ccc(NC(=O)COc2coc(CN3CCc4ccccc4C3)cc2=O)cc1Cl`, the binding (percent of control) was 85.8% (active).

On to `CCCCN1C(=O)C(CC(=O)NC(c2ccccc2)c2ccccc2)CC(C(=O)N2CCOCC2)=C1C` (stereo not given), for which the binding (percent of control) was 102%.

Turning to `COc1ccc(NC(=O)[C@H](NC(=O)[C@@H]2Cc3ccccc3CN2)c2ccccc2)cc1`, the binding (percent of control) was 103%.

For the compound `Cc1ccc(S(=O)(=O)N2CCCCC2)cc1NC(=O)c1cccnc1`, the binding (percent of control) was 103%.

For `CN(C)c1cc[n+](Cc2ccccc2)cc1`, the binding (percent of control) is 99.9%.

For the compound `COc1ccc(NC(=O)CS(=O)(=O)c2ccccc2)cc1`, the binding (percent of control) was 103%.

Consider `CCOc1ccc(CCNC(=O)COC(=O)c2ccc(C)c(S(=O)(=O)N3CCOCC3)c2)cc1OCC`, for which the binding (percent of control) was 97.5%.

As for `COc1ccc(-c2cc(C(=O)NCCCn3ccnc3)no2)cc1`, the binding (percent of control) was 104%.

Consider `O=C(NCc1nnnn1-c1ccc(Cl)cc1)c1ccc([N+](=O)[O-])o1`, for which the binding (percent of control) was 98.8%.

For `Cc1ccc(C(=O)NC(C)C(c2cccs2)N2CCOCC2)cc1C` (stereo not given), the binding (percent of control) is 92.7%.

For `O=c1ccc(-c2ccc(S(=O)(=O)Nc3ccccc3)o2)n[nH]1`, the binding (percent of control) was 110%.

For `O=C(CSc1ccc([N+](=O)[O-])cn1)Nc1ccc(N2CCOCC2)cc1`, the binding (percent of control) is 96.9%.

Turning to `COc1cc(/C=C2/C(=O)NN(c3cccc(Cl)c3)C2=O)cc(Br)c1O`, the binding (percent of control) is 233%.

`O=C(O)C(=Cc1ccc([N+](=O)[O-])cc1)CCc1ccccc1`: the binding (percent of control) is 103%.

As to `Cc1cc(Cl)ccc1C(=O)C1CCCN(C(=O)c2ccc3c(c2)OCO3)C1` (stereo not given), the binding (percent of control) was 103%.

Consider `O=S(=O)(c1ccc(Cl)cc1)c1nc(-c2ccccc2F)oc1NCCN1CCOCC1`, for which the binding (percent of control) was 103%.

The values are drawn from PubChem BioAssay AID588358 (NMMLSC, 2011).
